Bioassay records from PubChem BioAssay.
ALDH1A1 block: inhibitors of human aldehyde dehydrogenase 1A1; Purified ALDH1A1, NADH fluorescence, propionaldehyde substrate; Potency, µM (titrated, usually from 75.3 µM), without a hit: at the highest dose activity, negative = inhibition, actives largely listed as inhibitors; 7.3% of 220,000 active;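 further: potency means the concentration at half of the fitted maximal effect; plate controls were no enzyme wells and a reference inhibitor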
HPGD block: HPGD (human) dehydrogenase inhibition. purified HPGD, NADH fluorescence kinetic, PGE2 substrate. Potency, µM, for the others: top-dose activity change, negative = inhibition, most hits filed as inhibitors. 4.3% of 150,000 active; further: potency means the concentration at half of the fitted maximal effect
Target sequence (P15428 whole entry, looked up): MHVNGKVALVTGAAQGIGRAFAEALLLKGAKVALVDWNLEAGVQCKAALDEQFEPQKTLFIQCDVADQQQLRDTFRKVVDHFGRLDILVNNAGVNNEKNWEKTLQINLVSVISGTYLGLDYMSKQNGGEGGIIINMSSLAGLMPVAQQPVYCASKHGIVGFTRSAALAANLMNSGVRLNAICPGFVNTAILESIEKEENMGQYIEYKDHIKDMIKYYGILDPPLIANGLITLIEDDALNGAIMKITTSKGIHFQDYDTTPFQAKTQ
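NADH formation kinetics: reaction with 30 uM PGE2 and 1 mM NAD+ (final), 20 nM enzyme, Tris-HCl pH 8 with Tween 20, after 15 min compound preincubation at room temperature. Fluorescence change, last versus first of five reads.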
PNC assembly inh: blocks assembly of the perinucleolar compartment. 3.1% of 140,000 active. PC3M PTB-GFP, PNC prevalence imaging, 16 h; active compounds read low. activity change (PNC), negative = inhibition, % at 10 µM;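 active means readout at or below -70, meaning at least 70% loss of cells showing the perinucleolar compartment, a nuclear body marking cancer cells; inconclusive means readout between -30 and a set limit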;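 further: plate controls were DMSO wells for no effect and camptothecin positive control wells for full effect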
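Read-out is percentage of cells bearing a perinucleolar compartment, from automated 20x imaging of fixed, Hoechst-stained PC3M PTB-GFP cells. Cells were seeded 4 h, then exposed 16 h to compound (23 nl of library stock) in duplicate plates.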
* = called active by the depositor; u = inconclusive; x = no result shown; [ ] = dose if it differs, or a comment. Hits are enriched below; roughly 11% of the tested compounds scored in any of these assays. Unless noted, the call rests on the fitted dose curve; in most records, active means well fitted inhibition curve with a large enough effect (not every such curve was filed as active); inconclusive means small, poorly fitted or top-dose-only effect, or another doubt; inactive means no such curve, though single readings can be large or run the other way. Unless noted, on the % scale 0 is the no-effect control and ±100 the full control effect.

SMILES	ALDH1A1 block	HPGD block	PNC assembly inh
Fc1ccc(CN2CCCN(Cc3nc(-c4ccc5c(c4)OCO5)no3)CC2)cc1	-0.5%	x	x
COc1ccc(N2C(=O)CC(n3cnc4ccccc43)C2=O)cc1 (centres undefined)	5.1%	-9.2%	20.2
COc1cccc(CN(C)C(=O)c2ccc(S(=O)(=O)N3CCCC3)cc2)c1OC	11.2µM*	-5.5%	10.0
COc1ccc(OCCSc2nc(N)cc(N)n2)cc1	u	25.1µM*	7.7
CC(=O)Nc1ccc(C2C(C)CCC3C(=O)N4C(CCC(C)[C@@H]4c4ccc(NC(C)=O)cc4)C(=O)N32)cc1 (some centres undefined)	14.8%[13.5 µM]	x	x
COc1ccccc1N1CCN(CC(=O)Nc2ccc(C)c(F)c2)CC1	14.1µM*	-15.4%	32.0
O=C(/C=C/c1ccc([N+](=O)[O-])cc1)Nc1cccnc1	8.91µM*	-24.2%	22.3
CCOC(=O)c1c(C)[nH]c2ccc3c(c12)CN1CCc2cc(OC)ccc2[C@@H]1O3	-2.1%	-9.9%	x
C/C(=N\NC(=S)NC(C)C)c1ccc2c(c1)OCCO2	17.4%	-5.3%	u
CCOc1ccccc1NC(=O)N1CCC(C(=O)c2ccc(F)cc2)CC1	5.01µM*	-9.5%	22.7
COc1cc(OC)cc(C(=O)Nc2cccc(N3CCCC3)c2)c1	2.9%	-5.8%	46.6
CCCCNC(=O)CCCCCNS(=O)(=O)c1ccc(Br)cc1	-10.8%	x	x
O=C(O)CCNc1cc2ccccc2cc1C(=O)O	u	u	0.6
c1ccc2c(c1)[nH]c1c(N3CCOCC3)ncnc12	u	-14.4%	-119.2*
COc1ccc2c(COC(=O)CNC(=O)C34CC5CC(CC(C5)C3)C4)cc(=O)oc2c1	u	u	25.1
COc1cccc(/C=C2\SC(N)=NC2=O)c1OS(=O)(=O)c1ccccc1	3.8%	x	x
Cc1ccc(Cn2nc(C)c(NC(=O)CCCn3nc([N+](=O)[O-])c(Cl)c3C)c2C)cc1	u	-2.9%	86.4
CCCNS(=O)(=O)c1ccc(CCC(=O)Nc2ccc3c(c2)OCO3)cc1	u	2.1%	6.3
COc1ccc2c(c1)CCc1c(C(=O)NCc3ccc(Cl)cc3)noc1-2	12.6µM*	-2.4%	12.2
CS(=O)(=O)Nc1ccc(C(=O)N2CCc3ccccc3C2)cc1	-4.7%	x	x
CCCN(CC(=O)Nc1ccc(C(C)=O)cc1)CC(=O)Nc1ccccc1C	14.1µM*	x	x
COC(=O)CC1C(C)(C)C(OC(C)=O)C2CC3C4CC(=O)OC(c5ccoc5)[C@]4(C)CCC3[C@@]1(C)C2=O (some centres undefined)	u	-14.3%	x
O=C(CSc1ncnc2c1cnn2Cc1ccccc1)Nc1ccc2c(c1)OCCO2	12.6µM*	-0.2%	u
CC(C)OCCCNS(=O)(=O)c1ccc2c(c1)OCCO2	u	-2.5%	16.1
COc1ccc(CN(CC2CCCO2)C(=O)c2cc3sccc3n2C)c(OC)c1 (centres undefined)	11.2µM*	x	x
SMILES	ALDH1A1 block	HPGD block	PNC assembly inh
Cc1nc2ccccc2n1C(=O)N(C)C	16.9%	x	x
CCc1ccc(/C=C2\Oc3cc(OS(C)(=O)=O)ccc3C2=O)cc1	-7.6%	-12.9%	-2.5
COc1ccc(-c2noc(CCC(=O)N3CCC(C)CC3)n2)cc1	u	5.01µM*	-29.4
CCOC(=O)N1CCc2c(sc(NC(=O)c3ccc(S(=O)(=O)N4CCCC4)cc3)c2C#N)C1	u	-21.2%	u
CC(=O)Nc1cccc(NC(=O)CSc2nc(C)c(C)c(C)c2C#N)c1	10µM*	u	-27.6
CC(Oc1ccccc1)C(=O)Nc1ccccc1O (centres undefined)	3.6%	7.08µM*	-0.2
COc1ccc(CNc2nc(-c3cccnc3)nn2C(=O)c2cccs2)cc1	u	-27.3%	-24.0
O=C(NC1CCCC1)c1ncn[nH]1	-6.7%	-4.5%	u
O=C(COC(=O)c1ccc(Br)o1)Nc1ccc(S(=O)(=O)N2CCCC2)cc1	u	-13.4%	-80.1*
COc1ccc(-c2nc3ccccn3c2/N=C/c2ccc(OC)c(OC)c2)cc1O	u	u	32.5
COC(=O)C1=C(C)OC(N)=C(C#N)C1c1cc(C)sc1C (centres undefined)	u	28.2µM*	u
O=C(COc1cccc(Cl)c1)N/N=C\c1cc2ccccc2nc1Cl	u	u	-1.5
NC(=O)c1ncn([C@@H]2O[C@H](CO)[C@@H](O)[C@H]2O)c1O	-15.3%	-14.6%	-11.4
CN1C(=O)/C(=C2\SC(=S)N(C(CCC(=O)O)C(=O)O)C2=O)c2ccccc21 (centres undefined)	1.12µM*	28.2µM*	44.2
COC(=O)[C@@]1(Cc2ccc(OC)cc2)[C@H]2c3cc(C(=O)N4CCCC4)n(CCn4cc([N+](=O)[O-])nc4C)c3C[C@H]2CN1C(=O)c1ccccc1	11.8%	-10.7%	27.2
O=C(NCCc1ccccn1)c1cc(-c2ccc(Cl)c(Cl)c2Cl)nc2ccccc12	4.2%	-16.9%	u
O=C(C1COc2ccccc2O1)N1CCc2ccccc2C1 (centres undefined)	u	7.08µM*	u
CCCc1[nH]n(-c2nc3ccccc3s2)c(=O)c1C=NCCN1CCOCC1	u	-6.8%	u
O=C(O)c1ccc(-n2c(-c3cc(-c4ccco4)[nH]n3)n[nH]c2=S)cc1	u	u	-15.9
CCn1cc(C(=O)N2CCc3ccccc3C2)c(=O)c2cc(S(=O)(=O)N3CCCCC3)ccc21	u	-2.9%	43.8
CCOC(=O)c1ccc(-n2c(C)ccc2C)cc1	-5.3%	u	45.8
COC(=O)CCCC(=O)N1CCCC(CNS(=O)(=O)c2ccc(OC)cc2)C1 (centres undefined)	2.0%	x	x
Cc1ccc(S(=O)(=O)CC(=O)Nc2ccc(Cl)cn2)cc1	-9.3%	x	x
CCC(=O)OCN1C(=O)C=CC1=O	1µM*	u	x
COc1ccc(-n2c3c(cc(C(=O)N4CCN(CCO)CC4)c2=O)C(=O)CC(C)(C)C3)cc1	3.7%	-5.3%	20.0
SMILES	ALDH1A1 block	HPGD block	PNC assembly inh
COC(=O)[C@@H]1C[C@@]1(C)[C@@H](NC(=O)OCc1ccccc1)c1ccccc1	u	-15.1%	x
COC(=O)c1ccc(N2CCN(CC(=O)c3ccc(-c4ccccc4)cc3)CC2)c([N+](=O)[O-])c1	u	u	23.4
Cc1ccc2c(c1)N(CC(=O)NC1CCCCC1C)C(=O)CO2 (centres undefined)	9.6%	x	u
O=C(Nc1cccc(OC(F)(F)F)c1)c1ccc(Br)o1	22.4µM*	25.1µM*	-22.0
CCOC(=O)c1ccc(NC(=O)C(=O)NCc2ccncc2)cc1	u	-27.7%	u
CC(C)c1ccc(CNC(=O)C(=O)NCC2CCCO2)cc1 (centres undefined)	1.6%	x	x
CCOC(=O)C1CCCN(c2cc(=O)n(Cc3ccc(F)cc3)c(=O)[nH]2)C1 (centres undefined)	-0.2%	-0.2%	6.6
Cc1cc(N2CCN(C(=O)OC(C)(C)C)CC2)n2ncnc2n1	-13.7%	x	-88.5*
C1=C(CCNCC2CCCCC2)CCCC1	-7.6%	-15.1%	-27.4
COCCNc1c2c(nc3c(-c4ccccc4)c(C)nn13)CCCC2	-9.4%	-11.8%	79.3
COC(=O)CCC(=O)Nc1ccc(NC(=O)CCC(=O)OC)cc1	1.9%	-15.0%	-7.1
Cc1ccc(C)c(C(=O)CSc2nnnn2C(C)C)c1	u	-15.8%	u
COc1cccc(CNC(=O)C2CCCN(S(=O)(=O)c3c(C)[nH]c(=O)[nH]c3=O)C2)c1 (centres undefined)	11.3%	-3.9%	-27.7
